Compounds with a hit are over-represented: about 12% of the library has one in this group of screens.
AMA1 RON2 block: qHTS for Inhibitors of AMA1-RON; Towards Development of Antimalarial Drug Lead: Primary Screen; Potency, µM (doses to about 58.2 µM), usual class: inhibitors; Plasmodium falciparum AMA1 (3D7) - RON2 peptide interaction; 360,000 tested, 0.2% active; AlphaScreen AMA1-biotinylated RON2 peptide binding; further: nearly all actives have a fitted effect of over 45% in size
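AMA1 (3D7) with his tag at 25 nM final met compounds first, then biotinylated RON2 peptide at 25 nM; detection used donor plus acceptor beads, 10 µg/mL apiece, read by AlphaScreen after 30 min at room temperature.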
Pf growth 48h: Primary qHTS for delayed death inhibitors of the malarial parasite plastid, 48 hour incubation; P. falciparum luciferase growth in erythrocytes, 48 h; Potency, µM (doses to about 28.7 µM), most hits filed as inhibitors; 310,000 tested, 5.9% active; AID 504832, 2011
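In quantitative HTS format, infected erythrocytes bearing luciferase-reporter parasites were treated for a single generation at 37 C. Luminescence after adding detection reagent served as the growth measure.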
SARS PLP yeast: qHTS of Yeast-based Assay for SARS-CoV PLP; 330,000 tested, 0.19% active; S. cerevisiae expressing SARS-CoV PLpro, growth rescue; AID 485353, 2010; Potency, µM (highest dose often 32.9 µM), usual class: activators; calls by dose curve; further: nearly all actives have a fitted effect of over 55% in size
Pf growth 96h: Primary qHTS for delayed death inhibitors of the malarial parasite plastid, 96 hour incubation. P. falciparum luciferase reporter growth, 96 h. Potency, µM (doses to about 28.7 µM), hits mostly inhibitors. 320,000 tested, 6.9% active. AID 504834, 2011
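Parasite growth measured via integrated firefly luciferase reporter in P. falciparum. Infected erythrocytes at 2% hematocrit, 0.05% parasitemia final were treated 96 hours at 37 C under 5% CO2, and luminescence was read.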
NS1 inh: qHTS Assay for Inhibitors of Influenza NS1 Protein Function; 270,000 tested, 0.4% active; Potency, µM (top dose mostly 46.1 µM); calls by dose curve; further: actives are rising curves; nearly all actives have a fitted effect of over 50% in size
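OD600 was taken as the measure of yeast growth restored by compound in an NS1-expressing S. cerevisiae strain. Cells had been washed out of glucose medium and diluted 1:100 into galactose -URA medium, pH 6.0.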
HCV inh: qHTS Assay for Inhibitors of Hepatitis C Virus (HCV); Huh7.5.1 HCVcc-Cre infection, luciferase reporter, 44 h; Potency, µM (series often up to 41.8 µM), actives largely listed as inhibitors; 340,000 tested, 3.4% active; AID 651820, 2012
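Antiviral activity was scored by luciferase reporter output from cells infected with HCVcc-Cre (~0.5 moi) in presence of compound, 44 h infection period, cells seeded 1,000/well 4 h prior.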
Numbers stand for hits; . = inactive; ? = inconclusive; / = no result given; [ ] = remark or other dose. Unless noted, the call rests on the fitted dose curve; in most records, active means well fitted curve in the direction sought with a large enough effect; inconclusive means small, poorly fitted or top-dose-only effect, or another doubt; inactive means no such curve, though single readings can be large; an effect the other way counts as inactive or inconclusive.

SMILES | AMA1 RON2 block | Pf growth 48h | SARS PLP yeast | Pf growth 96h | NS1 inh | HCV inh
Cc1cc2cc(CNC(=S)NC3CCCCC3)ccc2[nH]1 | . | . | . | . | / | 10µM
Cc1cc(C)c(C(=O)COC(=O)c2cc([N+](=O)[O-])ccc2N2CCOCC2)cc1C | . | 10µM | . | ? | / | .
COc1cccc(CNC(=O)CCC2CCCN(c3cc(C)nc(N4CCCC4)n3)C2)c1 (stereo not drawn) | . | ? | . | 12µM | . | .
Cc1ccc(NS(=O)(=O)c2ccc(NC(=O)c3ccc(Br)o3)cc2)c(C)c1 | ? | ? | . | . | . | 13µM
CC1CC(C)CN(S(=O)(=O)c2ccc3oc(=O)ccc3c2)C1 (stereo not drawn) | . | . | . | . | . | .
CN(C(=O)CSC1=NC2C(N=N1)c1cc(Br)ccc1N2C)C1CCCCC1 (stereo not drawn) | . | . | . | ? | . | .
O=C(/C=C/c1ccc(Cl)cc1)N1CCOCC1 | . | . | . | . | . | .
O=c1[nH][nH]c(=O)c(Cl)c1Cl | . | / | / | / | / | .
COc1ccc(OC)c(-c2nnc(-c3ccc(C)o3)o2)c1 | . | 10µM | . | . | . | ?
CCCC(=O)N1CCN(c2nnc(-c3ccccc3)c3ccccc23)CC1 | . | ? | . | . | . | .
Cc1ccc2nc(-c3ccncc3)cc(C(=O)N3CCOCC3)c2c1 | . | . | . | 10µM | . | .
CC(C)(C)NC(=O)CC1C[C@H](C(=O)N2CCCCC2)[C@@]2(C)c3[nH]c4ccccc4c3CCN2C1=O (stereo partly drawn) | . | / | . | / | / | .
O=C(NCc1ccco1)C(c1ccncc1)N(C(=O)Cn1nnc2ccccc21)c1ccccc1F (stereo not drawn) | . | . | . | . | . | .
Cc1c(C(=O)N2CCN(S(=O)(=O)c3ccccc3F)CC2)oc2c(Cl)cccc12 | . | 10.4µM | . | 11.7µM | / | ?
Cn1cc(S(=O)(=O)N2CCOCC2)cc1C(=O)NCCc1ccccc1 | . | . | . | . | . | .
COc1nccnc1NS(=O)(=O)c1ccc(NS(=O)(=O)c2ccc(NC(C)=O)cc2)cc1 | . | / | . | ? | . | .
Cc1ccc(C)c(NC(=O)NNS(=O)(=O)c2ccc(C)c(C)c2)c1 | . | . | . | ? | . | .
COc1ccccc1N1CCN(c2nc(C)nc3c2oc2ccccc23)CC1 | ? | ? | . | . | . | 3.5µM
CC1CCN(C(=O)CC#N)CC1 | . | . | . | . | . | .
O=C(c1ccc2ccccc2c1)C1CCCN(S(=O)(=O)c2cccnc2)C1 (stereo not drawn) | . | ? | . | . | . | ?
C/C(=N\N1CCCCC1c1cccnc1)c1c(O)n(C2CCCCC2)c(=S)[nH]c1=O (stereo not drawn) | . | 9.3µM | . | 3.3µM | . | ?
CC(C)CNC(=O)c1ccccc1NC(=O)CCSc1ccccc1 | . | . | . | ? | . | .
CN(C)C(=O)c1ccc(-c2cc3onc(-c4ccccc4)c3c(=O)n2C)cc1 | . | / | . | / | / | 3.5µM
Cc1ccc(NC(=O)C(c2ccccc2)N2CCN(C(=O)c3ccco3)CC2)cc1Cl (stereo not drawn) | . | 10µM | . | ? | / | .
Cc1ccc(C(=O)N2CCN(Cc3ccc4c(c3)OCO4)CC2)o1 | . | . | . | . | . | .
SMILES | AMA1 RON2 block | Pf growth 48h | SARS PLP yeast | Pf growth 96h | NS1 inh | HCV inh
CCOC(=O)Cn1cnc(-c2ccc([N+](=O)[O-])cc2)c1 | . | ? | . | . | . | .
CN(C)c1nc(OCCNC(=O)COc2ccc(Cl)cc2Cl)nc(N2CCCCC2)n1 | . | ? | . | 2.6µM | . | ?
COc1ccc(/C=N\n2nnc3ccccc32)cc1 | . | . | . | 0.41µM | . | ?
O=C(CSc1nnc(-c2ccc(F)cc2)c2ccccc12)NCC1CCCO1 (stereo not drawn) | . | ? | . | ? | / | .
CCc1nc2ccc(C(=O)N(C)Cc3ccccc3)cn2c1N(CC)CCN(C)C | . | / | / | / | / | /
Cc1ccc(C[C@@H](NS(=O)(=O)c2ccc(C(=O)O)cc2)C(=O)O)cc1 | / | . | . | . | / | /
C/C(=N\NC(=O)C(C)Sc1ccccc1)C(C)(C)C (stereo not drawn) | ? | . | . | . | . | .
Cc1ccc(S(=O)(=O)NC2(C(F)(F)F)NC(=O)N(c3ccc(F)cc3)C2=O)cc1 (stereo not drawn) | . | . | . | . | . | .
CCN1CCN(c2ccc(S(=O)(=O)N3CCOCC3)cc2NC(=O)C(C)Oc2ccc(Cl)cc2)CC1 (stereo not drawn) | . | 12µM | . | ? | / | .
COC(=O)Cn1ncc2c3ccccc3n(Cc3ccccc3)c2c1=O | . | ? | . | 5.2µM | . | .
CCOC(=O)c1cccc(-n2c(-c3ccc(OC)cc3)nc3nc4ccccc4nc32)c1 | / | . | . | ? | . | .
COc1ccc(C(=O)NCC(c2ccc(F)cc2)N2CCOCC2)cc1S(=O)(=O)N1CCCC1 (stereo not drawn) | . | ? | . | 10µM | . | .
CCc1noc2c1/C(=N\O)CC(c1ccccc1)C2 (stereo not drawn) | . | 8.3µM | . | . | . | .
CN(C)c1nc(NC(C)(C)C)nc(NC(C)(C)C)n1 | . | 15µM | . | . | / | ?
Cc1csc(=O)n1CCC(=O)OCC(=O)c1ccc(Br)cc1 | ? | . | . | . | / | .
O=C(COc1ccc(Cl)cc1Cl)Nc1ccc(CN2CCOCC2)cc1 | . | . | . | . | . | ?
CC(C)(C(=O)N1CCC1(C)C(=O)NS(=O)(=O)c1cccc(C#N)c1)c1ccccc1 (stereo not drawn) | . | / | / | / | / | /
COc1ccc(OC)c(NC2c3ncccc3C(=O)N2Cc2ccco2)c1 (stereo not drawn) | . | . | . | . | ? | .
CC[C@@]12C(=O)N(c3cccc(Cl)c3)C(=O)N1[C@H](c1cccc(C)c1)[C@@H]1C(=O)N(Cc3ccccc3)C(=O)[C@@H]12 | . | 4.7µM | . | 5.2µM | / | ?
Cc1ccc2nc(-c3cccnc3)cc(C(=O)N3CCN(c4ccc([N+](=O)[O-])cc4)CC3)c2c1 | . | 10µM | . | . | . | ?
Clc1ccccc1-c1nnc2sc(-c3cccs3)nn12 | . | ? | 22.4µM | / | . | .
